Data on 8 compounds can be found in PubChem BioAssay (NCI).

About 83,000 compounds went through this panel and 20% of them were active in at least one assay; those are over-represented in the sample as a whole.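 Values shown are percent growth following 48 h exposure of cells in 96-well plates to a single concentration of compound; below 10 was considered active.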 Values without a mark were called inactive. Calls of active or inactive are those of the source.

Test systems include DU-145 prostate; K-562 leukemia; MALME-3M melanoma; MDA-MB-231 breast; SF-268 CNS; SF-295 CNS; SF-539 CNS; M14 melanoma; HCT-15 colon; HT29 colon; SNB-75 CNS; SNB-19 CNS; U251 CNS; PC-3 prostate; SK-MEL-5 melanoma; UACC-62 melanoma; LOX IMVI melanoma; SK-MEL-28 melanoma.
Assay in all cases: NCI-60 one-dose screen, 48 h (100 = growth as untreated, 0 = no growth, -100 = all killed)
Holding throughout (settings): 10 µM unless noted

In the case of `CCOC(=O)C1=C(C)N=C2Sc3cc(OC(F)(F)F)ccc3N2[C@H]1c1ccccn1`, the growth is 46.5% with DU-145 prostate; 21.9% in the test on K-562 leukemia; 59.1% in the test with MALME-3M melanoma; 53.9% in the test with MDA-MB-231 breast; 47.8% in the test with SF-268 CNS; 22.2% in the test on SF-295 CNS. The growth in the test on SF-539 CNS is 41%; with M14 melanoma, 27.3%; in the test with HCT-15 colon, 13.7%; in the test with HT29 colon, 39.2%; with SNB-75 CNS, 63.4%; in the test on SNB-19 CNS it was 37.9%. Also, the growth in the test with U251 CNS is 23.1%; in the test with PC-3 prostate, 50.9%; with SK-MEL-5 melanoma, 38.5%; with UACC-62 melanoma it was 28.3%; in the test with LOX IMVI melanoma, 32.9%; with SK-MEL-28 melanoma, 42.4%.

With `CCCCCCCC(=O)SCC/C=C/[C@@H]1CC(=O)NCc2cccc(n2)C2=N[C@@](C)(CS2)C(=O)N[C@@H](C(C)C)C(=O)N1`, the growth in the test with DU-145 prostate is 28.9%; with K-562 leukemia, 16%; with MALME-3M melanoma, 2.46% (active); in the test on MDA-MB-231 breast it was 21.9%; with SF-268 CNS it was 53.6%; in the test on SF-295 CNS, -1.52% (active). Further, the growth with SF-539 CNS is 48.6%; with M14 melanoma, 35.6%; in the test with HCT-15 colon, 75.3%; in the test on HT29 colon, -6.83% (active); in the test on SNB-75 CNS, 24.5%; in the test with SNB-19 CNS it was 38.6%. Also, the growth in the test on U251 CNS was 13.7%; in the test on PC-3 prostate, 26.9%; with SK-MEL-5 melanoma, 22.2%; in the test on UACC-62 melanoma it was 0.721% (active); in the test with SK-MEL-28 melanoma, 37.1%.

`CCOC(=O)C1=C(C)NC(=O)NC1c1cc(=O)oc2ccc(C)cc12` (stereo not drawn): the growth was 104% in the test with DU-145 prostate; 103% in the test with K-562 leukemia; 99% in the test on MALME-3M melanoma; 106% in the test on MDA-MB-231 breast; 101% in the test on SF-268 CNS; 96.9% in the test on SF-295 CNS. Moreover, the growth in the test on SF-539 CNS was 102%; in the test with M14 melanoma it was 102%; in the test on HCT-15 colon, 104%; with HT29 colon, 95.2%; in the test on SNB-75 CNS it was 97%; in the test on SNB-19 CNS, 106%. Further, the growth was 102% in the test on U251 CNS; 97.2% in the test on PC-3 prostate; 98.2% in the test with SK-MEL-5 melanoma; 99% in the test on UACC-62 melanoma; 97.5% with LOX IMVI melanoma; 107% with SK-MEL-28 melanoma.

`COc1cc(NCCN(CC(C)C)CC(C)C)c2ncc(C)cc2c1`: the growth with DU-145 prostate is 71.4%; with K-562 leukemia it was 34.2%; in the test with MALME-3M melanoma, 66.7%; with MDA-MB-231 breast it was 50.3%; in the test with SF-268 CNS, 71.1%; with SF-295 CNS, 64.6%. Besides, the growth in the test with SF-539 CNS was 97.7%; with M14 melanoma, 61%; with HCT-15 colon, 34.2%; in the test on HT29 colon, 86.1%; with SNB-75 CNS, 95.3%; with SNB-19 CNS, 85.3%. The growth in the test with U251 CNS was 67.9%; in the test with PC-3 prostate, 47.8%; with SK-MEL-5 melanoma, 23.6%; with UACC-62 melanoma, 53%; in the test on LOX IMVI melanoma it was 15.5%; with SK-MEL-28 melanoma it was 79.7%.

For `Cc1nn(-c2nc3ccccc3[nH]2)c2c1C(c1ccc(OCc3ccc(F)cc3)cc1)CC(=O)N2` (stereo not drawn), the growth is 96% in the test on DU-145 prostate; 87.6% in the test with K-562 leukemia; 81.3% in the test on MALME-3M melanoma; 42.8% in the test on MDA-MB-231 breast; 46.7% in the test with SF-268 CNS; 19% with SF-295 CNS. Moreover, the growth was 56.7% in the test with SF-539 CNS; 58.5% in the test on M14 melanoma; 41.5% with HCT-15 colon; 70.1% with HT29 colon; 48.3% in the test on SNB-75 CNS; 64.9% in the test on SNB-19 CNS. For the same compound, the growth was 41.6% with U251 CNS; 43.8% in the test on PC-3 prostate; 68.3% in the test with SK-MEL-5 melanoma; 61.3% in the test on UACC-62 melanoma; 28% in the test on LOX IMVI melanoma; 63% with SK-MEL-28 melanoma.

For `CC1(O)CCC2CC3OC3(C)CCC3OC3(C)C(O)CC1C2(C)C` (stereo not drawn), the growth with DU-145 prostate was 105%; in the test on K-562 leukemia, 119%; in the test with MALME-3M melanoma, 113%; in the test with MDA-MB-231 breast, 122%; in the test on SF-268 CNS it was 113%; with SF-295 CNS, 52%. For the same compound, the growth in the test on SF-539 CNS was 116%; in the test with M14 melanoma it was 114%; in the test on HCT-15 colon, 102%; in the test on HT29 colon, 102%; in the test on SNB-75 CNS, 95.3%; in the test with SNB-19 CNS it was 99.3%. Besides, the growth in the test on U251 CNS was 98.3%; in the test on PC-3 prostate, 87.4%; with SK-MEL-5 melanoma, 112%; in the test on UACC-62 melanoma, 98.3%; with LOX IMVI melanoma, 93.7%; in the test on SK-MEL-28 melanoma, 112%.

Turning to `CC(=O)OC1Oc2ccccc2-c2oc(=O)c(-c3cc4ccc(N(C)C)cc4oc3=O)cc21` (stereo not drawn), the growth in the test with DU-145 prostate was 19.1%; in the test on K-562 leukemia it was 1.45% (active); in the test on MALME-3M melanoma, 4.74% (active); with MDA-MB-231 breast, 59.5%; in the test on SF-268 CNS it was 73.1%; in the test with SF-295 CNS, 6.73% (active). The growth is 69.4% with SF-539 CNS; 47.2% in the test on M14 melanoma; 46.2% with HCT-15 colon; 72.4% with HT29 colon; 71.1% in the test with SNB-75 CNS; 48.2% with SNB-19 CNS. Also, the growth in the test with U251 CNS is 48.3%; in the test on PC-3 prostate it was 34.8%; in the test with SK-MEL-5 melanoma, 18.8%; in the test on UACC-62 melanoma it was 67.3%; with LOX IMVI melanoma, 43.2%; in the test on SK-MEL-28 melanoma, 103%.

As to `O=c1nc2c(-c3nc4ccccc4s3)n[nH]n2c2sc3c(c12)CCCC3`, the growth in the test on DU-145 prostate was 104%; in the test with K-562 leukemia, 92.3%; in the test with MALME-3M melanoma it was 104%; in the test with MDA-MB-231 breast, 93.7%; in the test with SF-268 CNS, 97.6%; with SF-295 CNS, 89.8%. Moreover, the growth in the test on SF-539 CNS was 105%; with M14 melanoma, 98.8%; with HCT-15 colon, 64%; in the test with HT29 colon, 111%; with SNB-75 CNS, 104%; in the test with SNB-19 CNS it was 101%. For the same compound, the growth in the test with U251 CNS was 86.5%; in the test with PC-3 prostate it was 79.6%; in the test on SK-MEL-5 melanoma, 101%; with UACC-62 melanoma, 92.7%; in the test with LOX IMVI melanoma, 96.9%; in the test with SK-MEL-28 melanoma, 114%.
